# Shown are actives, neighbours in structure and some others; about 1.8% of the full set was active somewhere.
# Neddylation inh: inhibitors of cullin neddylation, primary screen, biochemical, TR-FRET, uHTS, NAE and Ubc12. NEDD8-conjugating enzyme Ubc12 (Homo sapiens) + NEDD8-activating enzyme E1 regulatory …. calls only at 25 µM. actives 0.58% (n = 360,000); in the data active means inhibition above about 36%
# MBD2 DNA inh: inhibitors of MBD2 binding to methylated DNA, primary screen, biochemical, TR-FRET, DNA-binding domain, human; Methyl-CpG-binding domain protein 2 (Homo sapiens), Q9UBB5; MBD2 binding to methylated oligonucleotide; inhibition, % at 4.4 µM; actives 0.31% (n = 370,000); in the data active means inhibition above about 13%
# UBC13 inh: UBC13 polyubiquitin chain formation inhibitors, primary screen, biochemical, TR-FRET, uHTS; Ubiquitin-conjugating enzyme E2 N (Homo sapiens), P61088; inhibition, % at 20 µM; actives 0.47% (n = 330,000); AID 485273, 2010; in the data active means inhibition above about 45%, passing the limit was not always enough
# UHRF1 MBD2 ctr: UHRF1 methylated DNA binding inhibitors, primary screen, counter-screen for MBD2 inhibitor project, biochemical, TR-FRET, human UHRF1, single concentration. E3 ubiquitin-protein ligase UHRF1 (Homo sapiens), Q96T88. UHRF1 binding to methylated oligo. inhibition, % at 4.4 µM. actives 0.75% (n = 370,000);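 further: UHRF1 SRA domain binding a hemimethylated CpG hairpin DNA probe; 0% = median of test compound wells and 100% = reference inhibitor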
# UHRF1 DNA bind: UHRF1 methylated DNA binding inhibitors, counter-screen for MBD2 inhibitor project, biochemical, TR-FRET, human UHRF1. inhibition, % at 4.4 µM. shares compounds with MBD2 DNA inh. actives 25% (n = 1,000). AID 720530, 2013. UHRF1 binding to methylated oligonucleotide;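 further: UHRF1 SRA domain binding a labeled hemimethylated CpG hairpin DNA; 0% = vehicle only and 100% = reference inhibitor with vehicle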
# MBD2 DBD conf: inhibitors of MBD2 binding to methylated DNA, confirmation, biochemical, TR-FRET, DNA-binding domain, human | shares compounds with MBD2 DNA inh | inhibition, % at 4.4 µM | TR-FRET MBD2-DBD binding to methylated oligonucleotide | actives 26% (n = 1,000) | AID 720531, 2013; in the data active means inhibition above about 14%
# The depositor's hits bear a star; i = inactive; · = no result shown. Unless noted, no stated cut-off is given here; in the data, active means inhibition above about 21%; inactive means the rest.
SMILES,Neddylation inh,MBD2 DNA inh,UBC13 inh,UHRF1 MBD2 ctr,UHRF1 DNA bind,MBD2 DBD conf
CN(C)c1ccc(/C=C2/C(=O)NC(=O)N(Cc3ccco3)C2=O)cc1,i,15*,-44,68*,25*,11
Cc1ccc(Cn2nnnc2CN2CCC(n3nnc4cc(C(F)(F)F)ccc43)CC2)cc1,i,-1,7,-2,·,·
CCN(CC)c1ccc(/C=C2/C(=O)NC(=O)N(Cc3ccco3)C2=O)cc1,i,18*,-55,72*,29*,14*
CN(C)C(=O)Oc1ccc(-c2nnco2)cc1,i,3,-2,0,·,·
CN(C)c1ccc(/C=C2\C(=O)NC(=O)N(CCc3ccc(F)cc3)C2=O)cc1,i,0,-4,-2,·,·

# Screening results from PubChem.
